According to paper PMC5515408, “Sequence-specific DNA binding by MYC/MAX to low-affinity non-E-box motifs”:
Whole data set: some 4,500 sequences, median “log2 normalized fluorescence” near -0.34, cut for the highest 2% near 3.3. The sample holds the highest values, similar sequences and a random draw of the others, so the mix is not that of the screen.

target: MAX:MAX (p21) (human, UniProt P61244-2 1-151); test: protein-binding microarray (anti-MAX antibody); PBM: 15 mM Tris-HCl pH 7.5, 100 mM KCl, 0.075% NP40, 7.5 mM beta-mercaptoethanol, 375 ng/ul BSA, 8 ng/ul poly(dA-dT):(dA-dT), 550 ng complex, 60 min, room tempe; high values mean tight binding; conditions: protein: recombinant; tags: 6xHis; chain copies: 2; label: 3' end of printed strand (linker) attached to glass slide; dsDNA, one strand shown
Sequence (P61244 other isoform, or with tags, fused parts or gaps): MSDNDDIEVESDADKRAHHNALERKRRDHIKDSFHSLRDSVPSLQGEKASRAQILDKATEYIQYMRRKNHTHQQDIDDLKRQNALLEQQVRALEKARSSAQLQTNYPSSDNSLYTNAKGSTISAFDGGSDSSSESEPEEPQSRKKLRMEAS
How it was run: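 Binding is reported as log2 normalized fluorescence. Recombinant His-tagged human MYC:MAX or MAX:MAX dimers expressed in E. coli (550 ng) were incubated with a custom Agilent glass array for 60 min at room temperature in Tris-KCl buffer, pH 7.5, containing NP40, BSA and poly(dA-dT) competitor. The array carried ~5000 unique 12-nt sequences, each spotted in triplicate and made double-stranded by primer extension, and bound protein was detected with anti-MAX and secondary antibodies and scanned at 543 nm.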

Sequence | binding signal
CCGGCTGACCACAAGTATTAATAGCTAAGATTACTATATCGACG | 1.12 log2 normalized fluorescence
CCGGCTGACCCAGTGTATTAATAGCTAAGATTACTATATCGACG | -0.0826 log2 normalized fluorescence
CCGGCTGACACGCCATATTAATAGCTAAGATTACTATATCGACG | 2.41 log2 normalized fluorescence
CCGGCTGACATGTGGTTTTAATAGCTAAGATTACTATATCGACG | 2.98 log2 normalized fluorescence
CCGGCTGAGACTCCGTATTAATAGCTAAGATTACTATATCGACG | -0.692 log2 normalized fluorescence
CCGGCCGACACCTGTTATTAATAGCTAAGATTACTATATCGACG | 2.63 log2 normalized fluorescence
CCGGCTGACACGTGGGATTAATAGCTAAGATTACTATATCGACG | 3.16 log2 normalized fluorescence
CCGGCTGACGTATCGTATTAATAGCTAAGATTACTATATCGACG | -0.167 log2 normalized fluorescence
CCGGCGGACACGTGGTATTAATAGCTAAGATTACTATATCGACG | 3.33 log2 normalized fluorescence
CCGGCTGAATGGGCGTATTAATAGCTAAGATTACTATATCGACG | 0.274 log2 normalized fluorescence
CCGGCTGAGTGGCTGTATTAATAGCTAAGATTACTATATCGACG | 0.1 log2 normalized fluorescence
CCGGCTAGCACGTGGTATTAATAGCTAAGATTACTATATCGACG | 3.44 log2 normalized fluorescence
CCGGCTGACACGTTAGATTAATAGCTAAGATTACTATATCGACG | 2.59 log2 normalized fluorescence
CCGGCTGAAGAACCGTATTAATAGCTAAGATTACTATATCGACG | -0.66 log2 normalized fluorescence
CCGGCTGACACGGTATATTAATAGCTAAGATTACTATATCGACG | 1.17 log2 normalized fluorescence
CCGGCTGACACGTGGACTTAATAGCTAAGATTACTATATCGACG | 3.07 log2 normalized fluorescence
CCGGCCGACACATGGTTTTAATAGCTAAGATTACTATATCGACG | 3.32 log2 normalized fluorescence
CCGGCCCCCACGTGGTATTAATAGCTAAGATTACTATATCGACG | 3.4 log2 normalized fluorescence
CCGGCGAACACGTGGTATTAATAGCTAAGATTACTATATCGACG | 3.34 log2 normalized fluorescence
CCGGCTGACACGTGCTGTTAATAGCTAAGATTACTATATCGACG | 3 log2 normalized fluorescence
CCGGCTGACCGCGTGTATTAATAGCTAAGATTACTATATCGACG | 3.4 log2 normalized fluorescence
CCGGCAGGCACGTGGTATTAATAGCTAAGATTACTATATCGACG | 3.21 log2 normalized fluorescence
CCGGCTGAGCACTGGTATTAATAGCTAAGATTACTATATCGACG | -0.181 log2 normalized fluorescence
CCGGCTGGCACGTGGGATTAATAGCTAAGATTACTATATCGACG | 3.64 log2 normalized fluorescence
CCGGCTGAGGACATGTATTAATAGCTAAGATTACTATATCGACG | 0.549 log2 normalized fluorescence

Sequence | binding signal
CCGGCTGACACGTTGTCTTAATAGCTAAGATTACTATATCGACG | 3.12 log2 normalized fluorescence
CCGGCTGACGCCTAGTATTAATAGCTAAGATTACTATATCGACG | -0.368 log2 normalized fluorescence
CCGGCTGAAAGATGGTATTAATAGCTAAGATTACTATATCGACG | -0.31 log2 normalized fluorescence
CCGGCTGACACGGGTTTTTAATAGCTAAGATTACTATATCGACG | 2.09 log2 normalized fluorescence
CCGGCAGACACGTGGTGTTAATAGCTAAGATTACTATATCGACG | 3.28 log2 normalized fluorescence
CCGGCTCACACGAGGTTTTAATAGCTAAGATTACTATATCGACG | 3.32 log2 normalized fluorescence
CCGGCTGATTCAAGGTATTAATAGCTAAGATTACTATATCGACG | -0.736 log2 normalized fluorescence
CCGGCTGAGATGGAGTATTAATAGCTAAGATTACTATATCGACG | -0.522 log2 normalized fluorescence
CCGGCTTACACATGGTATTAATAGCTAAGATTACTATATCGACG | 3.16 log2 normalized fluorescence
CCGGCTGAACTACCGTATTAATAGCTAAGATTACTATATCGACG | -0.334 log2 normalized fluorescence
CCGGCTAACACGTTGTATTAATAGCTAAGATTACTATATCGACG | 3.12 log2 normalized fluorescence
CCGGCAGACACGATGTATTAATAGCTAAGATTACTATATCGACG | 3.02 log2 normalized fluorescence
CCGGCTGAAACTCGGTATTAATAGCTAAGATTACTATATCGACG | -0.697 log2 normalized fluorescence
CCGGCTGAGTTGAGGTATTAATAGCTAAGATTACTATATCGACG | -0.631 log2 normalized fluorescence
CCGGCCTACACGTGGTGTTAATAGCTAAGATTACTATATCGACG | 3.19 log2 normalized fluorescence
CCGGCTGACCCAAGGTATTAATAGCTAAGATTACTATATCGACG | -0.0673 log2 normalized fluorescence
CCGGCTCACACCTCGTATTAATAGCTAAGATTACTATATCGACG | 2.28 log2 normalized fluorescence
CCGGCTGACACGTGCTCTTAATAGCTAAGATTACTATATCGACG | 3.24 log2 normalized fluorescence
CCGGCAGCCACGTGGTATTAATAGCTAAGATTACTATATCGACG | 3.13 log2 normalized fluorescence
CCGGCTGACACGTGATGTTAATAGCTAAGATTACTATATCGACG | 3.13 log2 normalized fluorescence
CCGGCTGCCACGTGTTATTAATAGCTAAGATTACTATATCGACG | 3.28 log2 normalized fluorescence
CCGGCTTACATGTGGAATTAATAGCTAAGATTACTATATCGACG | 3.25 log2 normalized fluorescence
CCGGCCGACACGTGGGCTTAATAGCTAAGATTACTATATCGACG | 3.29 log2 normalized fluorescence
CCGGCTGAACGTTGGTATTAATAGCTAAGATTACTATATCGACG | 0.152 log2 normalized fluorescence
CCGGCTGATGCCCTGTATTAATAGCTAAGATTACTATATCGACG | -0.309 log2 normalized fluorescence

Sequence | binding signal
CCGGCCGACACGTCGTATTAATAGCTAAGATTACTATATCGACG | 2.07 log2 normalized fluorescence
CCGGCTGAAACTTGGTATTAATAGCTAAGATTACTATATCGACG | -0.705 log2 normalized fluorescence
CCGGCTGACACGTGTGCTTAATAGCTAAGATTACTATATCGACG | 3.4 log2 normalized fluorescence
CCGGCTGTGACGTGGTATTAATAGCTAAGATTACTATATCGACG | 1.45 log2 normalized fluorescence
CCGGCTGACAAGTTGTATTAATAGCTAAGATTACTATATCGACG | -0.304 log2 normalized fluorescence
CCGGCTACGACGTGGTATTAATAGCTAAGATTACTATATCGACG | 2.57 log2 normalized fluorescence
CCGGCTGAAGCGGTGTATTAATAGCTAAGATTACTATATCGACG | -0.554 log2 normalized fluorescence
CCGGCTCGGACGTGGTATTAATAGCTAAGATTACTATATCGACG | 1.17 log2 normalized fluorescence
CCGGCTGAACTCATGTATTAATAGCTAAGATTACTATATCGACG | 1.71 log2 normalized fluorescence
CCGGCCGGCACGTGGTGTTAATAGCTAAGATTACTATATCGACG | 3.21 log2 normalized fluorescence
CCGGCTGACACGTGTTATTAATAGCTAAGATTACTATATCGACG | 3.29 log2 normalized fluorescence
CCGGCTGACCGGTAGTATTAATAGCTAAGATTACTATATCGACG | -0.573 log2 normalized fluorescence
CCGGCACACACGTGGTATTAATAGCTAAGATTACTATATCGACG | 3.32 log2 normalized fluorescence
CCGGCTGACACTTGGTTTTAATAGCTAAGATTACTATATCGACG | 0.395 log2 normalized fluorescence
CCGGCTGAGTGGATGTATTAATAGCTAAGATTACTATATCGACG | 0.0423 log2 normalized fluorescence
CCGGCTTACACGTGTTATTAATAGCTAAGATTACTATATCGACG | 3.4 log2 normalized fluorescence
CCGGCTGATATTGCGTATTAATAGCTAAGATTACTATATCGACG | -0.611 log2 normalized fluorescence
CCGGCTGACGTGTCGTATTAATAGCTAAGATTACTATATCGACG | 1.07 log2 normalized fluorescence
CCGGCCGTCACGTGGTATTAATAGCTAAGATTACTATATCGACG | 3.18 log2 normalized fluorescence
CCGGCTGAACAAAGGTATTAATAGCTAAGATTACTATATCGACG | -0.6 log2 normalized fluorescence
CCGGCTGATAGTGGGTATTAATAGCTAAGATTACTATATCGACG | -0.372 log2 normalized fluorescence
CCGGCCGACACGTGCTTTTAATAGCTAAGATTACTATATCGACG | 3.21 log2 normalized fluorescence
CCGGCTGAGAGCGCGTATTAATAGCTAAGATTACTATATCGACG | -0.456 log2 normalized fluorescence
CCGGCTGACACGTGTTCTTAATAGCTAAGATTACTATATCGACG | 3.35 log2 normalized fluorescence
CCGGCTGACACGTGGATTTAATAGCTAAGATTACTATATCGACG | 3.24 log2 normalized fluorescence
